About 7,900 targets were measured; listed, in parts, are those with a hit and a random draw of the rest. About 0.6% of all pairs of compound and target were hits.
How the values were obtained:
Assay in all cases: log2 fold change, soluble protein after heating vs DMSO (PISA); higher = thermal stabilisation; K562 cells, 10 uM, 30 min; active = over 0.2 and 3.5 SD of the protein, either way, in both replicates (recomputed)
[1] = compound: CS(=O)(=O)c1ccc(-c2cnc(N)c(C(=O)Nc3ccccc3)n2)cc1
How it was run: (§1)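 K562 cells at 2×10^6 cells/mL were exposed to 10 μM compound for 30 min, then aliquots were heated for 3 min across 48°C-58°C, pooled, and extracted in PBS containing 0.5% NP-40 at 4°C. The supernatant after 21,000xg for 90 min was taken as soluble protein and measured by TMTpro 16plex LC-MS/MS with channel sums equalised. Thermal stability is reported relative to control samples, with values from duplicates. Fold changes are given on a log2 scale.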

[2] = compound: C[C@@H](Oc1cc(-c2cnn(C3CCNCC3)c2)cnc1N)c1c(Cl)ccc(F)c1Cl [crizotinib]
How it was run: as §1

[3] = compound: C[C@@H]1COCCN1C2=NC(=NC(=C2)C3(CC3)S(=O)(=O)C)C4=C5C=CNC5=CC=C4
How it was run: as §1

[4] = compound: C[C@H](C1=CC=C(C=C1)C(=O)NC2=C3C=CNC3=NC=C2)N
How it was run: as §1

[5] = compound: C[C@H](Nc1ncnc2nc[nH]c12)c1cc2cccc(Cl)c2c(=O)n1-c1ccccc1 [duvelisib]
How it was run: as §1

[6] = compound: Cc1cc(Nc2cc(CN3CCOCC3)c3nc(C)c(Cc4ccc(Cl)cc4F)n3n2)n[nH]1 [gandotinib]
How it was run: as §1

[7] = compound: Cc1cc(Nc2cc(N3CCN(C)CC3)nc(Sc3ccc(NC(=O)C4CC4)cc3)n2)n[nH]1 [tozasertib]
How it was run: as §1

[8] = compound: Cc1cc(SCc2sc(-c3ccc(C(F)(F)F)cc3)nc2C)ccc1OCC(=O)O
How it was run: as §1

[9] = compound: Cc1ccc(-n2nc(C(C)(C)C)cc2NC(=O)Nc2ccc(OCCN3CCOCC3)c3ccccc23)cc1 [doramapimod]
How it was run: as §1

[10] = compound: Cc1ccc(C(=O)N(CCCN)[C@@H](c2nc3cc(Cl)ccc3c(=O)n2Cc2ccccc2)C(C)C)cc1 [ispinesib]
How it was run: as §1

[11] = compound: Cc1ccc(NC(=O)c2ccc(CN3CC[C@H](N(C)C)C3)c(C(F)(F)F)c2)cc1Nc1nccc(-c2cncnc2)n1 [bafetinib]
How it was run: as §1

[12] = compound: Cc1cccc(CC(=O)N2CCc3c2ccc(-c2cn(C)c4ncnc(N)c24)c3F)n1
How it was run: as §1

[13] = compound: Cc1cn(-c2cc(NC(=O)c3ccc(C)c(Nc4nccc(-c5cccnc5)n4)c3)cc(C(F)(F)F)c2)cn1 [nilotinib]
How it was run: as §1

[14] = compound: Cc1nc(Nc2n[nH]c3c2CN(C(=O)N[C@H](CN(C)C)c2ccccc2)C3(C)C)c2sccc2n1
How it was run: as §1

[15] = compound: Cc1nc(Nc2ncc(C(=O)Nc3c(C)cccc3Cl)s2)cc(N2CCN(CCO)CC2)n1 [dasatinib]
How it was run: as §1

[16] = compound: Cc1ncc(-c2ccnc(Nc3ccc(S(C)(=O)=O)cc3)n2)n1C(C)C
How it was run: as §1

[17] = compound: Cn1cc(-c2ccc3c(c2)CCN3C(=O)Cc2cccc(C(F)(F)F)c2)c2c(N)ncnc21
How it was run: as §1

[18] = compound: Cn1cc(-c2ccc3nnc(C(F)(F)c4ccc5ncccc5c4)n3n2)cn1
How it was run: as §1

[19] = compound: Cn1cncc1[C@@](N)(c1ccc(Cl)cc1)c1ccc2c(c1)c(-c1cccc(Cl)c1)cc(=O)n2C [tipifarnib]
How it was run: as §1

[20] = compound: FC(F)(F)c1ccc(/C=C/c2nc(COc3ccc(CCCCn4ccnn4)cc3)co2)cc1 [mubritinib]
How it was run: as §1

Measured: log2 fold change

PTGES3 (UniProt Q15185)
inactive: [1] 0.047 | [2] 0.066 | [3] 0.068 | [4] -0.101 | [5] 0.03 | [6] -0.049 | [7] 0.063 | [8] 0.086 | [9] -0.118 | [10] 0.015 | [11] -0.05 | [12] 0.028 | [13] -0.044 | [14] -0.089 | [15] -0.142 | [16] -0.042 | [17] 0.034 | [18] 0.039 | [19] -0.119 | [20] -0.091

PGGT1B (UniProt P53609)
inactive: [1] 0.093 | [2] 0.04 | [3] 0.002 | [4] -0.05 | [5] 0.046 | [6] -0.011 | [7] 0.006 | [8] -0.143 | [9] -0.028 | [10] 0.043 | [11] -0.069 | [12] -0.024 | [13] -0.007 | [14] -0.059 | [15] 0.075 | [16] 0.009 | [17] -0.027 | [18] 0.004 | [19] 0.134 | [20] 0.062

PLBD2 (UniProt Q8NHP8)
inactive: [1] 0.014 | [2] -0.07 | [3] 0.044 | [4] -0.008 | [5] 0.045 | [6] 0.003 | [7] 0.015 | [8] -0.028 | [9] 0.022 | [10] -0.088 | [11] -0.173 | [12] -0.056 | [13] -0.011 | [14] 0.024 | [15] -0.013 | [16] -0.052 | [17] 0.017 | [18] 0.044 | [19] 0.093 | [20] 0.056

PIK3R1 (UniProt P27986)
Sequence of UniProt P27986 (P27986 whole entry, looked up): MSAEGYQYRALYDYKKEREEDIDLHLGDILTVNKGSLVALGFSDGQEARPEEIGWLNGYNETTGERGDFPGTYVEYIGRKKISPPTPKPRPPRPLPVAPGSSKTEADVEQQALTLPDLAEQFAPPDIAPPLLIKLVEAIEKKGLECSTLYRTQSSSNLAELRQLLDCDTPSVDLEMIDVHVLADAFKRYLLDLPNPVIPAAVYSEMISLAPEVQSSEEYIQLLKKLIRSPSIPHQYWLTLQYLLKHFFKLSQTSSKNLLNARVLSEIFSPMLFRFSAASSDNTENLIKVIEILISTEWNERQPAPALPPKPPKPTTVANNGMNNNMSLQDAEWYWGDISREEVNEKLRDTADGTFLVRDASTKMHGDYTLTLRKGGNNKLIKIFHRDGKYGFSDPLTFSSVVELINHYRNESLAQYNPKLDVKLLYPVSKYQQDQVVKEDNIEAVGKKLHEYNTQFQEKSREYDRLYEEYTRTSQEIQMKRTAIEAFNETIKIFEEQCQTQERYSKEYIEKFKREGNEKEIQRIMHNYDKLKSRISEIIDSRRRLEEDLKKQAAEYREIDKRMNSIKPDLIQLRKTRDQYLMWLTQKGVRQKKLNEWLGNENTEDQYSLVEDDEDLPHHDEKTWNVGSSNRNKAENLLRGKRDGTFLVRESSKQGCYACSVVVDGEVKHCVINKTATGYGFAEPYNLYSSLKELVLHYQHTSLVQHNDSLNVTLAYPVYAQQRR
active: [5] 0.232
inactive: [1] 0.033 | [2] -0.044 | [3] 0.002 | [4] 0.022 | [6] -0.038 | [7] -0.026 | [8] 0.051 | [9] 0.056 | [10] -0.079 | [11] -0.061 | [12] 0.029 | [13] -0.074 | [14] 0.015 | [15] -0.117 | [16] 0.108 | [17] 0.009 | [18] -0.013 | [19] -0.026 | [20] 0.017

PPP2R5A (UniProt Q15172)
Sequence of UniProt Q15172 (Q15172 whole entry, looked up): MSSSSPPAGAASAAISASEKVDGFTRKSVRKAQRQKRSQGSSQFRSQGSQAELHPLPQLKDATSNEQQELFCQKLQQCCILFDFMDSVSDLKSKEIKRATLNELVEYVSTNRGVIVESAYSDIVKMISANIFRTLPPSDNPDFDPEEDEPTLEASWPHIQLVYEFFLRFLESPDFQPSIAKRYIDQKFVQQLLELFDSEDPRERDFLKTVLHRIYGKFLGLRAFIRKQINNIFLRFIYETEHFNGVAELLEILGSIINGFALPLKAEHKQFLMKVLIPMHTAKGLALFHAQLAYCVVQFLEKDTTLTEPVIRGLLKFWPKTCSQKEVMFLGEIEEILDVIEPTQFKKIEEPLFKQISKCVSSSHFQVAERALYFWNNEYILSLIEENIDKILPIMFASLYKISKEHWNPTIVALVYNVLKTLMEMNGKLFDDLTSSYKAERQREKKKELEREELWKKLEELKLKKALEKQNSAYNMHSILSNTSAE
inactive: [1] -0.018 | [2] -0.154 | [3] 0.014 | [4] 0.022 | [5] 0.033 | [6] -0.21 | [7] -0.049 | [8] 0.072 | [9] -0.019 | [10] -0.056 | [11] -0.008 | [12] 0.027 | [13] -0.075 | [14] -0.039 | [15] -0.205 | [16] 0.006 | [17] 0.032 | [18] 0.006 | [19] -0.179 | [20] 0.012

POLR2D (UniProt O15514)
inactive: [1] 0.006 | [2] 0.192 | [3] -0.08 | [4] 0.038 | [5] 0.065 | [6] 0.158 | [7] -0.012 | [8] -0.068 | [9] -0.024 | [10] 0.017 | [11] 0.009 | [12] -0.076 | [13] -0.028 | [14] 0.122 | [15] -0.013 | [16] 0.202 | [17] -0.036 | [18] 0.034 | [19] -0.01 | [20] 0.052

PECAM1 (UniProt P16284)
inactive: [1] 0.086 | [2] 0.145 | [3] 0.157 | [4] 0.034 | [5] 0.08 | [6] -0.001 | [7] -0.105 | [8] -0.03 | [9] -0.025 | [10] 0.099 | [11] -0.075 | [12] -0.011 | [13] 0.087 | [14] 0.097 | [15] 0.031 | [16] 0 | [17] -0.019 | [18] -0.013 | [19] 0.015 | [20] 0.022

PSMD6 (UniProt Q15008)
Sequence of UniProt Q15008 (Q15008 whole entry, looked up): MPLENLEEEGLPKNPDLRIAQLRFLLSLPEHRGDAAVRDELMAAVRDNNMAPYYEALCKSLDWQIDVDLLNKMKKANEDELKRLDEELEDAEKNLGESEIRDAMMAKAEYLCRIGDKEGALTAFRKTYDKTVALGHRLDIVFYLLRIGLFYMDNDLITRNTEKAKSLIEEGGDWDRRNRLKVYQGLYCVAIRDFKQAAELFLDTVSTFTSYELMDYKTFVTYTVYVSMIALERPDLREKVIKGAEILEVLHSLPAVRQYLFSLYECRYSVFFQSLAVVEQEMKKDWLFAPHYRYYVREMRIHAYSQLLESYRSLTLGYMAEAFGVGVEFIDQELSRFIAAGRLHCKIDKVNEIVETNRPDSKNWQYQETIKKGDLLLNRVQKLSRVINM
inactive: [1] 0.033 | [2] -0.046 | [3] -0.08 | [4] 0.052 | [5] -0.071 | [6] -0.02 | [7] 0.047 | [8] 0.03 | [9] 0.057 | [10] 0.056 | [11] 0.115 | [12] 0.008 | [13] 0.022 | [14] 0.054 | [15] 0.059 | [16] -0.014 | [17] -0.083 | [18] -0.035 | [19] 0.03 | [20] -0.012

PRPSAP2 (UniProt O60256)
Sequence of UniProt O60256 (O60256 whole entry, looked up): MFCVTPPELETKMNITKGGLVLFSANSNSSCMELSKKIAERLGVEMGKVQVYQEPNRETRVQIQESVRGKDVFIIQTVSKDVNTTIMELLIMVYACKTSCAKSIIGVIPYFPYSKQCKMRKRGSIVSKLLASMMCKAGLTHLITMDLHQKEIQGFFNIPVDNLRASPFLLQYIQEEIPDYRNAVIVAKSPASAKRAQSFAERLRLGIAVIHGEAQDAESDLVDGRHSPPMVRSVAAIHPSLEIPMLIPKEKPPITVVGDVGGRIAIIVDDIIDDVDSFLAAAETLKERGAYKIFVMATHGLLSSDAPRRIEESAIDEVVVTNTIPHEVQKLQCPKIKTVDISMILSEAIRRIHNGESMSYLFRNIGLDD
inactive: [1] 0 | [2] 0.01 | [3] 0.112 | [4] -0.016 | [5] -0.013 | [6] 0.114 | [7] 0.038 | [8] 0.023 | [9] -0.007 | [10] 0.012 | [11] -0.034 | [12] 0.124 | [13] -0.024 | [14] 0.064 | [15] -0.028 | [16] -0.005 | [17] -0.037 | [18] -0.018 | [19] 0.023 | [20] -0.008

PRKCD (UniProt Q05655)
inactive: [1] 0.05 | [2] -0.008 | [3] 0.053 | [4] -0.215 | [5] 0.009 | [6] -0.056 | [7] -0.006 | [8] 0.007 | [9] 0.005 | [10] -0.007 | [11] -0.028 | [12] -0.007 | [13] 0.033 | [15] -0.049 | [16] -0.021 | [17] 0.027 | [18] 0.102 | [19] 0.008 | [20] 0.08
active: [14] -0.261

PTP4A1 (UniProt Q93096)
Sequence of UniProt Q93096 (Q93096 whole entry, looked up): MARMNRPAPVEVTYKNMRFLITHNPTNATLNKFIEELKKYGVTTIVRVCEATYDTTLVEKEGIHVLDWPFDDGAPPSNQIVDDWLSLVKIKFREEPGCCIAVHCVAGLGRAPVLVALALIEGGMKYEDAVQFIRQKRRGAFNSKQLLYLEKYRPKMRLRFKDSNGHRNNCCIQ
active: [16] -0.299
inactive: [1] 0.04 | [2] 0.036 | [3] -0.006 | [4] -0.094 | [5] -0.013 | [6] -0.116 | [7] 0.018 | [8] -0.039 | [9] -0.037 | [10] 0.039 | [11] -0.023 | [12] 0.013 | [13] 0.039 | [14] -0.049 | [15] 0.108 | [17] 0.181 | [18] 0.093 | [19] -0.005 | [20] 0.074

PBK (UniProt Q96KB5)
Sequence of UniProt Q96KB5 (Q96KB5 whole entry, looked up): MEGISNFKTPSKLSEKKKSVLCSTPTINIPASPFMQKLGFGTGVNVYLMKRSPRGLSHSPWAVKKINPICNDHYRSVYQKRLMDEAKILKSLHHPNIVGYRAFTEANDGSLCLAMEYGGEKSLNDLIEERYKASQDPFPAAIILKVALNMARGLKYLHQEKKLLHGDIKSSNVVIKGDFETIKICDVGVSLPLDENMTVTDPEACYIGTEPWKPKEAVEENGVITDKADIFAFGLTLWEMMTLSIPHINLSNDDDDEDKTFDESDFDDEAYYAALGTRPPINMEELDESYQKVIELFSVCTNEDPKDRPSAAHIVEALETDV
inactive: [1] 0.048 | [2] -0.046 | [3] 0.051 | [4] 0.134 | [5] 0.006 | [6] -0.136 | [7] 0.109 | [8] 0.157 | [9] 0.015 | [10] -0.066 | [11] 0.064 | [12] 0.064 | [13] -0.053 | [14] -0.152 | [15] -0.084 | [16] 0.078 | [17] -0.004 | [18] 0.059 | [19] -0.067 | [20] -0.06

POLA1 (UniProt P09884)
Sequence of UniProt P09884 (P09884 whole entry, looked up): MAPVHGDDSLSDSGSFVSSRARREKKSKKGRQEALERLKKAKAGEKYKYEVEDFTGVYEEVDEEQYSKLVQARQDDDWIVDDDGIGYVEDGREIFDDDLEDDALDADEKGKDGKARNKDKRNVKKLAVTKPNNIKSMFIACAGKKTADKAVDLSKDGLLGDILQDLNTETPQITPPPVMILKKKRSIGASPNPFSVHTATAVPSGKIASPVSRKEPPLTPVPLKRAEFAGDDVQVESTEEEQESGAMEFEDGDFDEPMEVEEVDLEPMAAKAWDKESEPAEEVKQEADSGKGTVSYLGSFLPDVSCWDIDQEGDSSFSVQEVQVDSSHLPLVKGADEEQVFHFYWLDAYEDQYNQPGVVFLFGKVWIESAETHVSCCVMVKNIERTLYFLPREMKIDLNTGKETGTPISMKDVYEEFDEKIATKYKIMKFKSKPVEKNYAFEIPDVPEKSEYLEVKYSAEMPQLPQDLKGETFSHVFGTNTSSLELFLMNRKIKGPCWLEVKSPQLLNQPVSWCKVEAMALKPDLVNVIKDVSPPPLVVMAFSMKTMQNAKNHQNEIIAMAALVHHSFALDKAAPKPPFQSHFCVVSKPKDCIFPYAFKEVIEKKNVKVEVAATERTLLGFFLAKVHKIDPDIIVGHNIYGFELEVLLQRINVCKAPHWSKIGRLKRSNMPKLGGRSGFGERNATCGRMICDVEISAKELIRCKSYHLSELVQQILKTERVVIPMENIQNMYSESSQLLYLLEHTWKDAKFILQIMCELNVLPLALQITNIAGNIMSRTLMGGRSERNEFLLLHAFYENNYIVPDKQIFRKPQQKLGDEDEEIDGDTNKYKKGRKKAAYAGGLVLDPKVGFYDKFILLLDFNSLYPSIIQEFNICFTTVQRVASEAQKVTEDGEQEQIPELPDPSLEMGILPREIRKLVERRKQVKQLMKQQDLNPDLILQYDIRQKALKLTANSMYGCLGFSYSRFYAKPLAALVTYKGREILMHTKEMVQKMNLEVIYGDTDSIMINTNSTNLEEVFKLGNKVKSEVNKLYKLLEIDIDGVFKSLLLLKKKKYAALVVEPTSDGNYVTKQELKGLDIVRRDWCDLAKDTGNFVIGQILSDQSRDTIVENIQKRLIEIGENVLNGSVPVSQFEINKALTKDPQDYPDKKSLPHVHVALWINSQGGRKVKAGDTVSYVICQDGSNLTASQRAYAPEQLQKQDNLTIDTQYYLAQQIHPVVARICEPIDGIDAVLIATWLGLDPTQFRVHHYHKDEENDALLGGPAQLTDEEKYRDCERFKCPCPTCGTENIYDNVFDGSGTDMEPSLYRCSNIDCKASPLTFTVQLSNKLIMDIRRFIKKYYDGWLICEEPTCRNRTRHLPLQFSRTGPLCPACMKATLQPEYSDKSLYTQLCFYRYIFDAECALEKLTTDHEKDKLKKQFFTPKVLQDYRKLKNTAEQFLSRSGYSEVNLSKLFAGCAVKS
inactive: [1] 0.01 | [2] -0.041 | [3] 0.065 | [4] -0.048 | [5] 0.046 | [6] -0.069 | [7] 0.083 | [8] 0.09 | [9] -0.029 | [10] -0.036 | [11] 0.021 | [12] 0.021 | [13] -0.043 | [14] -0.033 | [15] -0.173 | [16] 0.01 | [17] 0.019 | [18] 0.014 | [19] -0.091 | [20] 0.064

PAK4 (UniProt O96013)
active: [14] 0.352
inactive: [1] -0.028 | [2] -0.033 | [3] 0.058 | [4] -0.017 | [5] 0.037 | [6] -0.028 | [7] -0.013 | [8] 0.021 | [9] -0.042 | [10] -0.111 | [11] -0.072 | [12] 0.011 | [13] -0.016 | [15] -0.068 | [16] 0.01 | [17] 0.04 | [18] 0.007 | [19] 0.015 | [20] -0.092

PPP1R12A (UniProt O14974)
Sequence of UniProt O14974 (O14974 whole entry, looked up): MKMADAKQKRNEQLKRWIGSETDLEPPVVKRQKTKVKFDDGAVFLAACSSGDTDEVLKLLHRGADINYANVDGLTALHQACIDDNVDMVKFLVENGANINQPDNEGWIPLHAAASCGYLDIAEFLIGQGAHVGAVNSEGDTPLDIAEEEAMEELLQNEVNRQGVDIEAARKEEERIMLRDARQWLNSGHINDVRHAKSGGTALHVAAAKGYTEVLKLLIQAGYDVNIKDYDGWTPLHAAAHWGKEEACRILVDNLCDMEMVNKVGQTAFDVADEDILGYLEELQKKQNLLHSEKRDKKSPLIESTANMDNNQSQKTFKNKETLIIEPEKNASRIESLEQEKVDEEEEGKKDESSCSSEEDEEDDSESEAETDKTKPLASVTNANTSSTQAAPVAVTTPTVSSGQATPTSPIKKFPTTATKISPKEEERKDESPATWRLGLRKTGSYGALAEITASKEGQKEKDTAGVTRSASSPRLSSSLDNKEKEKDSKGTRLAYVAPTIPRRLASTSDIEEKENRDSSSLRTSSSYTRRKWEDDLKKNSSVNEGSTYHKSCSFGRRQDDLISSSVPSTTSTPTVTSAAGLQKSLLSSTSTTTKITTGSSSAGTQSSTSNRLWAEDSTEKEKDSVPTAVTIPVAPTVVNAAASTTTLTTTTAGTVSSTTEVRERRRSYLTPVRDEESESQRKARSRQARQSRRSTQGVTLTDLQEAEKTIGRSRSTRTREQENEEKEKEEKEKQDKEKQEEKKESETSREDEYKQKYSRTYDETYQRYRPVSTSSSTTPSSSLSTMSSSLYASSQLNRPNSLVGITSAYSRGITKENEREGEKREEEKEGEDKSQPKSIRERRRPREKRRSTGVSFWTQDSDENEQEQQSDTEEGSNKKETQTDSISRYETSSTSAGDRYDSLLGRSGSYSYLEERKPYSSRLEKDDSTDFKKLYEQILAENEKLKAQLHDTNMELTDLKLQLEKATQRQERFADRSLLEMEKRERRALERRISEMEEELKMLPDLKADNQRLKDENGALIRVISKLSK
active: [4] -0.885
inactive: [1] -0.054 | [2] -0.351 | [3] -0.039 | [5] 0.065 | [6] 0.021 | [7] 0.011 | [8] 0.029 | [9] -0.054 | [10] -0.1 | [11] -0.041 | [12] -0.02 | [13] -0.027 | [14] -0.302 | [15] -0.108 | [16] -0.118 | [17] -0.002 | [18] 0.02 | [19] -0.023 | [20] 0.07
